# Laboratory results reported in PubChem BioAssay.
# Tested on: XIP peptide (Xip251-270)
# Assay: compounds binding XIP fragment 251-270 – biochemical, small-molecule microarray, fluorescence 635/667 nm, 0.5 µg/mL protein, primary screen (AID 1183)
# Conditions: fluorescence 635 nm, higher = more signal
row,SMILES,composite z-score
1,CCOC(=O)[C@H](Cc1ccccc1)NC(=O)CCC1CC(OC(=O)NCc2cccc3ccccc23)CC2(CCCC(COC(=O)NCCc3ccccc3OC)O2)O1 (stereo partly specified),0.374
2,C#CCCCON=C1[C@H]2CCn3c(=O)n(Cc4cc5c(cc4Cl)OCO5)c(=O)n3[C@H]2[C@H](O)[C@@H]2O[C@H]12,0.278
3,CC1(C)O[C@H]2O[C@H]([C@H](O)CON=C3[C@H]4CCn5c(=O)n(-c6ccccc6)c(=O)n5[C@H]4[C@H](O)[C@@H]4O[C@H]34)[C@H](O)[C@H]2O1,-0.0051
4,O=C1C[C@@H](O)[C@@H](O)[C@@H]2[C@@H]3C(=O)N(C4CCCCC4)C(=O)[C@@H]3CC[C@@H]12,0.148
5,O=C(NN=C1C[C@@H](O)[C@@H](O)[C@@H]2[C@@H]3C(=O)N(Cc4ccccc4)C(=O)[C@@H]3CC[C@H]12)OCc1ccccc1,-0.0586
6,CO[C@@H]1[C@H](O)CO[C@H]1C=Cc1ccccc1,0.836
7,COC(=O)C1=C(C)N(Cc2ccccc2)C2=C3C(=O)OCC[C@@H]3[C@@](O)(C(=O)OC)C(=O)N2[C@@H]1c1ccccc1,-0.189
8,CO[C@@H]1C=CCC(=O)N[C@@H](C)C(=O)OC[C@@H](NS(=O)(=O)c2ccc(C)cc2)[C@H](C)C=CCC(=O)OC[C@H]1C,0.247
9,O=C(NN=C1C[C@@H](O)[C@@H](O)[C@@H]2[C@@H]3C(=O)N(c4ccc(F)cc4F)C(=O)[C@@H]3CC[C@H]12)OCc1ccccc1,0.653
10,CC(C)=CCCC(C)=CCON=C1C[C@@H](O)[C@@H](O)[C@@H]2[C@@H]3C(=O)N(C4CCCCC4)C(=O)[C@@H]3CC[C@H]12,0.722
11,O=C1[C@H]2CCn3c(=O)n(-c4ccccc4)c(=O)n3[C@H]2[C@H](O)[C@@H]2O[C@H]12,0.614
12,COC(=O)C(C(=O)OC)C1CCCC(=O)C1 (stereo unspecified),0.237
13,COc1ccc(OC[C@H]2CN3[C@@H](CC[C@@H](C)[C@@H]3c3ccc(Br)cc3)C(=O)O2)cc1,0.61
14,CC(CCN1CCCc2nc(C)c(C)cc21)=NO[C@H](C)c1cn([C@@H]2COC[C@H]2O)nn1,0.588
15,C#CCCCON=C1C[C@@H](O)[C@@H](O)[C@@H]2[C@@H]3C(=O)N(C4CCCCC4)C(=O)[C@@H]3CC[C@@H]12,0.0169
16,O=C1C2=CC[C@H]3C(=O)N(Cc4ccccc4)C(=O)[C@H]3[C@H]2[C@H](O)[C@@H]2O[C@H]12,-0.194

row,SMILES,composite z-score
1,C[C@H]1CC[C@@H](C(=O)O)N[C@@H]1c1ccc(C#Cc2ccccc2)cc1,0.601
2,COC(=O)[C@H](C)NC(=O)CCC1CC(OC(=O)NCc2ccc3c(c2)OCO3)CC2(CCCC(COC(=O)NCCC(C)C)O2)O1 (stereo partly specified),0.106
3,CC(C)[C@@H](OCc1ccccc1)[C@H](C)C=NO[C@@H](C)c1cn([C@H](CO)Cc2ccccc2)nn1,-0.0098
4,CC#CCOCCC=C1c2ccccc2[C@@H](OC)[C@@H]1C,0.0938
5,CC(C)(C)N1C(=O)[C@H]2[C@H]3[C@H](O)[C@H](O)CC(=NOC[C@@H](O)COCc4ccco4)[C@@H]3CC[C@H]2C1=O,0.502
6,CCOC(=O)[C@H](Cc1ccccc1)NC(=O)CCC1CC(OC(=O)NCc2ccc3c(c2)OCO3)CC2(CCCC(COC(=O)NCCOC)O2)O1 (stereo partly specified),0.515
7,CO[C@@H]1COC(=O)CC=C[C@H](C)[C@H](OC)COC(=O)[C@@H]2CCCN2C(=O)CC=C[C@H]1C,0.607
8,CC(C)=CCCC(C)=CCON=C1C[C@@H](O)[C@@H](O)[C@@H]2[C@@H]3C(=O)N(Cc4ccc5c(c4)OCO5)C(=O)[C@@H]3CC[C@H]12,0.17
9,O=C1CCCC=C1C(O)COCc1ccccc1 (stereo unspecified),0.269
10,CC(C)(C)N1C(=O)[C@H]2[C@H]3[C@H](O)[C@H](O)CC(=NNC(=O)OCc4ccccc4)[C@@H]3CC[C@H]2C1=O,0.195
11,O=C1C2=CC[C@H]3C(=O)N(c4ccc(F)cc4F)C(=O)[C@H]3[C@H]2[C@H](O)[C@@H]2O[C@H]12,0.167
12,CC(CCN1CCCc2nc(C)c(C)cc21)=NO[C@@H](C)c1cn([C@H](CO)Cc2ccccc2)nn1,0.244
13,CCOC(=O)[C@H](CC(C)C)NC(=O)CCC1CC(OC(=O)NCc2ccc3c(c2)OCO3)CC2(CCCC(COC(=O)NCCOC)O2)O1 (stereo partly specified),0.0552
14,COCCNC(=O)OCC1CCCC2(CC(OC(=O)NCc3cccc4ccccc34)CC(CCC(=O)N[C@@H](C)C(=O)OC)O2)O1 (stereo partly specified),0.588
15,COC(=O)CC=C[C@@H](C)[C@@H](C=NOC(C)CN1CCCCc2nc(C)c(C)cc21)NS(=O)(=O)c1ccc(C)cc1 (stereo partly specified),-0.0903
